# For some assays here: Potency and affinity values are given separately.
# How the values were obtained:
# Design in all cases: scale not given: direction of the effect not stated beside the values
# [1] = target: Protein translocase subunit SecA (Escherichia coli (strain K12)) (UniProt P10408); assay: Assay to Identify E. coli SecA ATPase Inhibitors; type: functional; details: 30 µM
# [2] = target: T1, Ubiquitin-activating enzyme e1, putative (Leishmania donovani (strain BPK282A1)) (UniProt E9BSI1); assay: Leishmania donovani Ubiquitin Activating Enzyme (LdE1); type: functional; details: 30 µM
# T1 sequence (whole entry): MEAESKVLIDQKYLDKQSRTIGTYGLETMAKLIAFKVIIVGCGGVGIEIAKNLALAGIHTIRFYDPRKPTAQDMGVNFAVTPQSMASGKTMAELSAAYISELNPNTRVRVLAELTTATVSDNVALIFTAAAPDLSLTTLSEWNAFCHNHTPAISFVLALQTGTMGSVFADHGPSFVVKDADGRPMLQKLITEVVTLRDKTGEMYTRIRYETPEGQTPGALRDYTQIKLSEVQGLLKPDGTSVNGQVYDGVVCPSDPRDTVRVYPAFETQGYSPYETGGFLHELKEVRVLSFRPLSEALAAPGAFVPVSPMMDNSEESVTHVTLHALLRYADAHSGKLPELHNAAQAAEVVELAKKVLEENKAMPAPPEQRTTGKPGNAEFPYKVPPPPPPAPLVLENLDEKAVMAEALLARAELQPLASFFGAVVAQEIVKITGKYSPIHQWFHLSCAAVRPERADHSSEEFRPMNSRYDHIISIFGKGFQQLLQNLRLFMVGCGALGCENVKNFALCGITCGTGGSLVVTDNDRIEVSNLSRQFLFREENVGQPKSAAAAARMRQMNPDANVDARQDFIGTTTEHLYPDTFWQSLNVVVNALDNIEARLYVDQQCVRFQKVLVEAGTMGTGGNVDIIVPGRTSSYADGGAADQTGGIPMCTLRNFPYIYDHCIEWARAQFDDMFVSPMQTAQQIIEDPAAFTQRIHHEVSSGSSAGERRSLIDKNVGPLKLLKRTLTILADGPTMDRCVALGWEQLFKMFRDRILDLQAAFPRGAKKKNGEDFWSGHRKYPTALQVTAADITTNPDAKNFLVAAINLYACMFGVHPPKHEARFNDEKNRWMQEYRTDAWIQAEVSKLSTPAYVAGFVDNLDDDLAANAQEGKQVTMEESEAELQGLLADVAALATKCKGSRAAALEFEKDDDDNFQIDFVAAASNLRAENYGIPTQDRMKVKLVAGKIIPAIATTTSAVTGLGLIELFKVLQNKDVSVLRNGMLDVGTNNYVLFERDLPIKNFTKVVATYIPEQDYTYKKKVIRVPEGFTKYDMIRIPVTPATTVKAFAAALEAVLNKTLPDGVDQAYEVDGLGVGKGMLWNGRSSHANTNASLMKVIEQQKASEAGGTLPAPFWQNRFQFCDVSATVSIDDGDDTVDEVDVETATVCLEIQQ
# [3] = target: Sialic acid-binding Ig-like lectin 9 (Homo sapiens) (UniProt Q9Y336); assay: Hs-Siglec9 ALPHAscreen SOP 20170721; details: 10 µM
# Trypanosoma cruzi = assay: Trypanosoma cruzi phosphomannomutase and mannose-1-phosphate guanylyltransferase assay; type: functional; details: 10 µM
# [4] = target: T2, Arginase-2, mitochondrial (Homo sapiens) (UniProt P78540); assay: in vitro enzyme assay to detect the production of urea directly proportional to the activity of Arginase II; type: functional; details: 33.3 µM; also: in the data most compounds retested in dose-response had high values
# T2 sequence (whole entry): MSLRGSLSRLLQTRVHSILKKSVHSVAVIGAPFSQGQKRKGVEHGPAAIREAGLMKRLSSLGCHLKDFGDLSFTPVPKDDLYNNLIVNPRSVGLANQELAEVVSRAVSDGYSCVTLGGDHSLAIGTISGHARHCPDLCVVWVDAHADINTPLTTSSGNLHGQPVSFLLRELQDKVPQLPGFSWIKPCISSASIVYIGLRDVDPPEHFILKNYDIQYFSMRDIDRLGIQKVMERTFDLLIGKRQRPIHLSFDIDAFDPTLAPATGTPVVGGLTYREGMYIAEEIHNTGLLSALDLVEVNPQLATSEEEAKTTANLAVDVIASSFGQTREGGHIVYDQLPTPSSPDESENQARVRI
# [5] = target: T3, Proteasome subunit beta (Trypanosoma cruzi) (UniProt O96673); assay: Trypanosoma cruzi proteasome chymotrypsin-like activity (TcProtChymo) assay.; also: in the data most compounds retested in dose-response had high values; type: functional; details: 9.37 µM
# T3 sequence (whole entry): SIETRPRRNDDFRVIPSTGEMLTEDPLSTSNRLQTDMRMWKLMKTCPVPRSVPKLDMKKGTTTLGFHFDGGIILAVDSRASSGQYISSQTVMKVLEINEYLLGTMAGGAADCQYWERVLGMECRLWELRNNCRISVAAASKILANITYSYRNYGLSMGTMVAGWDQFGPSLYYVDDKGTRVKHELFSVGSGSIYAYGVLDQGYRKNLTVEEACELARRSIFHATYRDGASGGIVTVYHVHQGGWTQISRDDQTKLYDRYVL
# Homo sapiens = species: Homo sapiens; assay: To identify inhibition of the IFN signalling (Jak-Stat) pathway via expression of an eGFP reporter gene under the control of an IFN-stimulated response element (ISRE) containing MxA promoter.; type: functional; details: 30 µM
# [6] = target: T4, Tyrosyl-tRNA synthetase, putative (Trypanosoma cruzi (strain CL Brener)) (UniProt Q4DSP6); assay: Trypanosoma cruzi tyrosyl tRNA synthetase (TcYRS) _High Tyrosine SOP; type: functional; details: 30 µM; also: in the data most compounds retested in dose-response had high values
# T4 sequence (whole entry): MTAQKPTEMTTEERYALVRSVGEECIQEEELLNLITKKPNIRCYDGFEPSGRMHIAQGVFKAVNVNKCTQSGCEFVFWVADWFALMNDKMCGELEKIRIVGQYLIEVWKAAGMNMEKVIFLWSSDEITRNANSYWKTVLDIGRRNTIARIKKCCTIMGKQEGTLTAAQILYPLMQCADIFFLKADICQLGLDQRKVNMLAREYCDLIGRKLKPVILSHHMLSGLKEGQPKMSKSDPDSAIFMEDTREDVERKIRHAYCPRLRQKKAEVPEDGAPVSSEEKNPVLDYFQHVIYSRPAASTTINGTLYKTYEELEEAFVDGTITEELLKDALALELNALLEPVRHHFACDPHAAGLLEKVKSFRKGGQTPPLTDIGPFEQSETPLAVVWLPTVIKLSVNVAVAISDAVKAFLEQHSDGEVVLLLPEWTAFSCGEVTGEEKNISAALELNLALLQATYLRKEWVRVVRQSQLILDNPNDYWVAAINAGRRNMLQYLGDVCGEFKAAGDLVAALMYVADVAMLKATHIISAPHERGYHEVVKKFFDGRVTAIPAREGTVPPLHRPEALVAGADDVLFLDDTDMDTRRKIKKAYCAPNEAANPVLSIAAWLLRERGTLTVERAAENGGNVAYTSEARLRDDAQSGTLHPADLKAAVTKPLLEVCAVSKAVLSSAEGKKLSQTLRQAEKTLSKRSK
# [7] = target: T4, Tyrosyl-tRNA synthetase, putative (Trypanosoma cruzi (strain CL Brener)); assay: Trypanosoma cruzi tyrosyl tRNA synthetase (TcYRS) SOP; type: functional; details: 30 µM
# [8] = target: Chromo domain-containing protein 1 (Saccharomyces cerevisiae (strain ATCC 204508 / S288c) (Baker's yeast)) (UniProt P32657); assay: ScCHD-1 Enzyme Inhibition Assay; type: functional; details: 30 µM; also: in the data most compounds retested in dose-response had high values
# Sequence of Chromo domain-containing protein 1 (Saccharomyces cerevisiae (strain ATCC 204508 / S288c) (Baker's yeast)) (P32657 whole entry, the tested form may be a part): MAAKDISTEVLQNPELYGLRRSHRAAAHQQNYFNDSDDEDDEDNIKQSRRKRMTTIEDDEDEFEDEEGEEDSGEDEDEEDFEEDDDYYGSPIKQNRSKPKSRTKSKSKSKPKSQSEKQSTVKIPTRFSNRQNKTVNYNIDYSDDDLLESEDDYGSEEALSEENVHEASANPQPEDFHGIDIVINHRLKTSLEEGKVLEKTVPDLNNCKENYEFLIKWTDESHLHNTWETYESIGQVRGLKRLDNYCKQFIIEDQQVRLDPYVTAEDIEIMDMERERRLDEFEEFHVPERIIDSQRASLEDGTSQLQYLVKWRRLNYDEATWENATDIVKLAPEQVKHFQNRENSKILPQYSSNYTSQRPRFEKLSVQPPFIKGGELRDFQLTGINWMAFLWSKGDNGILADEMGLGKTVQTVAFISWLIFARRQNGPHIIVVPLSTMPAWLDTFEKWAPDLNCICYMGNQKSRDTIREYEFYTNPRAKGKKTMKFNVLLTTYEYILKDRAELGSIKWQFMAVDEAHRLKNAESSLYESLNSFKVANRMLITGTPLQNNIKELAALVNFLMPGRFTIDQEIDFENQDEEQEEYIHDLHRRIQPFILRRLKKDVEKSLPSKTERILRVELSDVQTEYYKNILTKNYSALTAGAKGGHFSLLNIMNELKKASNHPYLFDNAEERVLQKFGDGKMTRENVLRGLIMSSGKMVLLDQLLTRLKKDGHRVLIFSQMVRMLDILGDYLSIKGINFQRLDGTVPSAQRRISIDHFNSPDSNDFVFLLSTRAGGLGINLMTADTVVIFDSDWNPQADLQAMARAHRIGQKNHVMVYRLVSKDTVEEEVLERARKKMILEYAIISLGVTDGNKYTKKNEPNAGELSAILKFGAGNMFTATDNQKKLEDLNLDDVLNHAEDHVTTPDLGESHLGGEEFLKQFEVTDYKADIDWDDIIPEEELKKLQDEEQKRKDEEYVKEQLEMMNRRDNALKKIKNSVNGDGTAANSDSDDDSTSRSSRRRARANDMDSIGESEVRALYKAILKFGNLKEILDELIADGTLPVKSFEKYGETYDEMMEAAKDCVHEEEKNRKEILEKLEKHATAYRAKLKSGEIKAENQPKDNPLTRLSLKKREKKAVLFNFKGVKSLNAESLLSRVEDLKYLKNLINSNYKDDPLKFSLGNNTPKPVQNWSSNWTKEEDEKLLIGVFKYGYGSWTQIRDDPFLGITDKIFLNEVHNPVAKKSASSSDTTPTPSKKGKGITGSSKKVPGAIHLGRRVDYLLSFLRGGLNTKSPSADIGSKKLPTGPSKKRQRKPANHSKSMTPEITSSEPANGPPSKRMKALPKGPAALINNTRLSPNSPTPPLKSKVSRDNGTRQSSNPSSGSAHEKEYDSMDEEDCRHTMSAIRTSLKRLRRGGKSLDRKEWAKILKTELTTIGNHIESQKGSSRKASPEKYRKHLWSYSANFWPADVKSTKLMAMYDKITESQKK
# Sequence of Sialic acid-binding Ig-like lectin 9 (Homo sapiens) (Q9Y336 whole entry): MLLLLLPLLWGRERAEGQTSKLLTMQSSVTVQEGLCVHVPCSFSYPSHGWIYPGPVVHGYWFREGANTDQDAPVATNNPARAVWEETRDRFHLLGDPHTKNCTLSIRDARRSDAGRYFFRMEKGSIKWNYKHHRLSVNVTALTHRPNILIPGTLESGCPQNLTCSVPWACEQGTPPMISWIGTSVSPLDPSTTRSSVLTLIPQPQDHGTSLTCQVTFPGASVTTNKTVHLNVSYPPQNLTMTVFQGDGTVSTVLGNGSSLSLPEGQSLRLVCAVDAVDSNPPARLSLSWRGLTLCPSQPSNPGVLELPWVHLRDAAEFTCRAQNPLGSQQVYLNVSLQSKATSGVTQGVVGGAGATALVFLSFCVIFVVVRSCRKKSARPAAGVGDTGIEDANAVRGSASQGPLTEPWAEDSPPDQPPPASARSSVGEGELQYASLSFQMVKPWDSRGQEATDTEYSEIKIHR
# Sequence of Protein translocase subunit SecA (Escherichia coli (strain K12)) (P10408 whole entry): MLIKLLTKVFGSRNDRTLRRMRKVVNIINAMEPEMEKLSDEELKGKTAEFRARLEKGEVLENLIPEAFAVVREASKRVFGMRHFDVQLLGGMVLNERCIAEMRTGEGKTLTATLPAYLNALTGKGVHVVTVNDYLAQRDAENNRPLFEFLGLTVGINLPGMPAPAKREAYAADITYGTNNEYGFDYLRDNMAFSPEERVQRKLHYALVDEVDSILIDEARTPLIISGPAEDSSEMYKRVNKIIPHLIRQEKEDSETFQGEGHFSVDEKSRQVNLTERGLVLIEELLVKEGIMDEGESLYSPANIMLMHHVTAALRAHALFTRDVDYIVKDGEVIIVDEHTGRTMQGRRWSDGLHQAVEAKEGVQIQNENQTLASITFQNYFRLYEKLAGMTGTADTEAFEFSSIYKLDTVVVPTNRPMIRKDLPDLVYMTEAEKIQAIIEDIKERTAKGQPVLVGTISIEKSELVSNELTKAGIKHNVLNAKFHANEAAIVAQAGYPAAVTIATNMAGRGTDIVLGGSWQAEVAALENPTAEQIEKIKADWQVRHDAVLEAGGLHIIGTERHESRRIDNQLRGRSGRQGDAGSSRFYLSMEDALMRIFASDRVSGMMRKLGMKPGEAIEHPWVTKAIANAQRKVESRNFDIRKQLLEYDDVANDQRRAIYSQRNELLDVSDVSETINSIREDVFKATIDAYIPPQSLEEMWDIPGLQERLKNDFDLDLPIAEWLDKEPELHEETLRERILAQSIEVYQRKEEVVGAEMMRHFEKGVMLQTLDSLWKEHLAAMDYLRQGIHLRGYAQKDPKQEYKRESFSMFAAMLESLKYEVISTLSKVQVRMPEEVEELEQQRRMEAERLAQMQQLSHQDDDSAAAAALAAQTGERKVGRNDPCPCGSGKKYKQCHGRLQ
SMILES,Percent Effect [1] [%],Percent Effect [2] [%],Percent Effect [3] [%],Percent Effect (Trypanosoma cruzi) [%],Percent Effect [4] [%],Percent Effect [5] [%],Percent Effect (Homo sapiens) [%],Percent Effect [6] [%],Percent Effect [7] [%],Percent Effect [8] [%]
CCN1C(=O)CCCC12CCCN(C(=O)c1conc1C)C2 (stereo not given),-1.85,3.9,-5.23,-3.75,-0.457,5.75,14,-4.83,-5,-2.52
Cc1cc(C)n(CC2CCCCN2C(=O)c2cnn(C)c2)n1 (stereo not given),-5.83,8,1.34,-5.22,-2.22,6.02,5.12,-0.526,2.56,-0.708
CC1CCN(C(=O)c2cccc3ncccc23)CC1,-2.07,-5.33,1.04,-1.21,-1.33,3.48,19,4.74,7.69,1.83
Cc1nn(-c2ccccc2)cc1C(=O)N1CCCC(n2cccn2)C1 (stereo not given),-2.22,13.3,4.19,1,7.09,9.07,-2.62,4.74,12.8,-12.7
CCc1ccc(NC(=O)C2OC(c3cccs3)=NN2C(C)=O)cc1 (stereo not given),-5.81,12,-5.11,3.94,-0.443,19.2,14.4,1.06,10,-26.1
NCc1cn(-c2ccccc2C(=O)NCc2ccccc2)cn1,-2.27,14.7,1.6,-0.592,1.33,10.2,26.2,6.35,15,-23.1
Cc1cc(OCC(=O)NS(=O)(=O)c2c(C)noc2C)ccc1Cl,-0.396,-5.13,2.29,4.79,0,1.28,18.7,-5.26,-1.21,0.575
COC(=O)C1CCN(C(=O)c2ccc(NS(C)(=O)=O)c(C)c2)CC1,-3.21,-5.41,-1.94,-2.04,-0.35,10.3,-0.596,3.72,0,0.629
COc1ncccc1C(=O)N1CCn2c(COCC3CC3)cnc2C1C (stereo not given),-3.37,3.9,-3.01,1.07,-1.62,8.21,-16,4.74,7.69,1.11
CN(C)C[C@H]1OC[C@@H]2CCN(S(=O)(=O)c3ccccc3)C[C@@H]21,-7.48,3.9,9.94,-4.58,-5.26,7.33,5.69,-2.63,-5.13,-2.54
CCC1CN(C(=O)NCCOc2ccc3c(c2)OCO3)CCO1 (stereo not given),1.77,18.2,-3.28,-3.36,5.53,15.4,1.58,4.9,16.5,-6.67
COc1cc(S(=O)(=O)N2CCCc3ccccc32)cc(C(=O)O)c1OC,-5.67,0,10.6,-0.201,-3.99,7.38,9.13,0.526,7.69,-5.31
Cc1ccc(OC2(C(=O)O)CCN(C(=O)c3nc(C)oc3C)CC2)cn1,-6.7,0,-0.0712,4.17,1.05,-1.2,-9.04,2.66,4.88,1.11
O=c1c(-c2ccnc(NC3CCOCC3)n2)cnc2sc(Cl)cn12,5.59,16,-4.95,-8.63,-2.66,17.7,12,1.58,0,-10.8
CC(C)(N)C(=O)N1CCCC1c1cncc(Oc2ccc(F)cc2)n1 (stereo not given),-4.32,17.3,10.6,0.789,-0.443,1.31,-1.85,6.35,15,-24.2
Cc1nn(-c2ccccc2)cc1C(=O)N1CCCN2CCCC2C1 (stereo not given),-4.61,10.7,5.72,-0.201,0.887,7.21,3.25,7.89,12.8,-14.7
CC(C)c1cc(N2CCC(CCC(=O)NC3CC3)CC2)n2nccc2n1,-2.45,5.41,2.79,-0.097,2.45,9.76,7.29,4.79,12.2,-3.08
CC(=O)N1CC(=O)N(c2ccccc2)CC12CCN(CC1CC1)C2 (stereo not given),-11,1.3,22.2,-1.27,-2.02,12.1,15.9,2.63,-5.13,-0.48
CCn1cc(NC(=O)NCc2ccc(CN3CCOCC3)cc2)cn1,0.918,13,16,-7.28,-6.35,10,24.2,4.9,11.8,-1.62
CN(Cc1cccc(F)c1)C(=O)CN1CCOC(Cn2cccn2)C1 (stereo not given),0.367,0,7.99,0.933,0.615,3.86,8.18,3.92,9.41,-0.994
Cc1cnn(CC2CCCCN2CCCS(N)(=O)=O)c1 (stereo not given),-1.01,21.3,-1.72,-2.01,3.55,11.3,8.53,5.79,-2.56,-12.4
Cc1cc(C2CCCN2CCCS(=O)(=O)c2ccccc2)no1 (stereo not given),-1.74,5.13,19.5,-1.41,-1.23,-8.11,8.46,3.35,8.43,-1.93
O=C(NCCn1ccnc1)N1CCN(Cc2cccs2)CC1,2.19,18.2,-6.1,-9.14,2.66,21.9,12.6,4.9,16.5,-9.63
